{"source": "PubChem BioAssay AID720518", "about": "(National Center for Advancing Translational Sciences (NCATS), 2013)", "note": "Inconclusive results are not listed. Values without a mark were called inactive. The call rests on the fitted dose curve."}
{"assay": "qHTS for Inhibitors of Cell Surface uPA Generation: Wild-type Protective Antigen (WT-PrAg) Counterscreen for Cherry-picked Compounds; further: 0% is about no effect", "details": "cells, WT protective antigen toxicity counterscreen; series mostly up to 115 µM; activity (protection): at the top concentration", "units": {"activity (protection)": "%"}}
{"smiles": "COCC(=O)N1CCC(n2nccc2NC(=O)c2ccccc2OC)CC1", "activity (protection)": -1.49}
{"smiles": "CC(C)C(NC(=O)Cc1ccccc1)C(=O)N1CCN(c2cccc(Cl)c2)CC1", "note": "(stereo not given)", "activity (protection)": -2.55}
{"smiles": "Cn1cccc1Cc1nnc(SCC(=O)Nc2ccc3c(c2)OCCO3)n1-c1ccc(F)cc1", "activity (protection)": -1.41}
{"smiles": "COC(=O)[C@@]1(Cc2ccc(F)cc2)[C@H]2c3cc(C(=O)N(C)C)n(Cc4c(CO)[nH]cc(C)c4=O)c3C[C@H]2CN1C(=O)c1ccccc1", "activity (protection)": 1.06}
{"smiles": "CSCC[C@H](NC(=O)[C@H](Cc1ccccc1)n1c(=O)[nH]c2ccccc2c1=O)C(=O)N1CCC[C@@H]1C(=O)O", "activity (protection)": -0.445}
{"smiles": "Cc1ccc(C(O)(COC(=O)C(C)C)COC(=O)C(C)C)c(O)c1", "activity (protection)": -1.61}
{"smiles": "COc1ccccc1N1CCN(Cc2ccc(SC)cc2)CC1", "activity (protection)": -1.86}
{"smiles": "CCOc1cc(/C=N/Nc2cc(C)nc3ccc(C)cc23)ccc1O", "activity (protection)": -0.441}
{"smiles": "O=C(O)c1cc(N=Nc2c(O)[nH]c3ccc([N+](=O)[O-])cc23)ccc1Cl", "activity (protection)": -1.2}
{"smiles": "CCCc1nc2c(=O)n(C)c(=O)[nH]c2n1CCC", "activity (protection)": 0.862}
{"smiles": "O=C(COc1ccccc1F)NCC(c1ccc(F)cc1)N1CCOCC1", "note": "(stereo not given)", "activity (protection)": -0.0642}
{"smiles": "CCS(=O)c1scc(-c2ccc(Cl)cc2)c1C#N", "note": "(stereo not given)", "activity (protection)": -2.44}
{"smiles": "COC(=O)c1cc(CNC(=O)c2ccc(N3CCCC3)c([N+](=O)[O-])c2)ccc1OC", "activity (protection)": -1.8}
{"smiles": "Cc1ccc(C23CC4CC(CC(C(=O)NN)(C4)C2)C3)cc1", "activity (protection)": -1.5}
{"smiles": "COc1ccc(-n2nc(C(=O)Nc3cc(OC)c(OC)c(OC)c3)c3ccccc3c2=O)c(OC)c1", "activity (protection)": -1.69}
{"smiles": "Cn1nc(C(C)(C)C)c([N+](=O)[O-])c1C(=O)N1CCOCC1", "activity (protection)": -0.505}
{"smiles": "Cc1ccc(NS(=O)(=O)c2c(C)nc3sccn3c2=O)c(C)c1", "activity (protection)": -0.69}
{"smiles": "COc1ccc2c(c1)c1nnc(SCC(=O)Nc3ccccc3F)nc1n2C", "activity (protection)": -0.789}
{"smiles": "CC(=O)c1ccc(NC(=O)CN2CCN(c3ccccc3)CC2)cc1", "activity (protection)": -0.688}
{"smiles": "CCCN1CCN(C2CCCCC2NS(=O)(=O)c2ccc(Cl)cc2)CC1", "note": "(stereo not given)", "activity (protection)": 9.95}
{"smiles": "CCN(C(=O)c1c(C)noc1C)c1c(N)n(Cc2ccccc2)c(=O)[nH]c1=O", "activity (protection)": 0.52}
{"smiles": "Cc1ccc(C2=NS(=O)(=O)N(C)C(C(=O)NC3CCCC3)=C2)cc1", "activity (protection)": -0.662}
{"smiles": "NC(=O)c1cc2c3ccccc3ccn2c1-c1ccccc1", "activity (protection)": -1.66}
{"smiles": "COCCNC(=S)N(CCc1c(C)[nH]c2ccccc12)Cc1ccco1", "activity (protection)": -1.52}
{"smiles": "C#CCOCCOCCOCCNc1nc(N2CCOCC2)nc(N2CCN(C(=O)[C@H](CCC(=O)O)n3cc([C@@H](N)CCCCN)nn3)CC2)n1", "activity (protection)": -0.0828}
{"smiles": "C/C(=N\\NC(=O)c1ccccc1)c1c(C)[nH]n(-c2ccccc2)c1=O", "activity (protection)": -2.28}
{"smiles": "CCN(c1ccccc1)S(=O)(=O)c1ccc(NC(=O)c2ccco2)cc1", "activity (protection)": -1.51}
{"smiles": "Cc1ccc(/C=N/NC(=O)c2ccc3nc[nH]c3c2)s1", "activity (protection)": -2}
{"smiles": "CC(C)(C)C(=O)NCCc1nc2ccccc2n1CC(=O)c1ccc(Cl)cc1", "activity (protection)": -0.94}
{"smiles": "Cc1ccc(C)c(S(=O)(=O)Nc2ccccc2C(=O)Nc2cc(C)on2)c1", "activity (protection)": -1.99}
{"smiles": "CN(/N=C/c1cc(Cl)cc(Cl)c1O)C(=S)NC(C)(C)C", "activity (protection)": -2.11}
{"smiles": "Cc1oc(-c2ccccc2F)nc1CS(=O)(=O)CC(=O)NC1CCCC(C)C1C", "note": "(stereo not given)", "activity (protection)": 0.318}
{"smiles": "CCn1c2ccccc2c2n[nH]c(=S)nc21", "activity (protection)": -0.605}
{"smiles": "O=C(CCCC(=O)N1CCN(c2ccccc2F)CC1)c1ccccc1", "activity (protection)": 0.0653}
{"smiles": "Cc1ccc2oc(C(=O)N(Cc3ccc(N(C)C)cc3)C3CCS(=O)(=O)C3)c(C)c2c1", "note": "(stereo not given)", "activity (protection)": -2.55}
{"smiles": "CCOc1cc(N2CCOCC2)c(OCC)cc1NC(=O)c1[nH]c(C)c(C(C)=O)c1C", "activity (protection)": -1.39}
{"smiles": "Cc1ncc(CN2CCCC(C(=O)c3cccc(OC(C)C)c3)C2)s1", "note": "(stereo not given)", "activity (protection)": -1.26}
{"smiles": "CC1(NC(=O)CSc2nnc(-c3c[nH]c4ccccc34)n2C2CC2)CCS(=O)(=O)C1", "note": "(stereo not given)", "activity (protection)": 1.32}
{"smiles": "COc1cccc(C(=O)NCc2ccc3[nH]c(C)cc3c2)c1", "activity (protection)": -0.861}
{"smiles": "Cc1ccc(NC2CCCN(C(=O)Cc3nonc3C)C2)cc1C", "note": "(stereo not given)", "activity (protection)": -0.306}
